“And” between values parts separate entries of the source, which are not always exact repeats. Equal values may be shown once. About 83,000 compounds went through this panel and 20% of them were active in at least one assay; those are over-represented in the sample as a whole.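 Percent growth is the endpoint: 0 to 100 indicates growth inhibition (40 means 60% inhibition), 0 means no net growth, and negative values indicate cell death.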 Where a structure was tested more than once in an assay, its records may differ in their call. The source made the active and inactive calls. The calls were made as follows: active = growth percent below 10; inactive = the rest.
What was measured:
Assay in all cases: NCI-60 one-dose screen, 48 h (100 = growth as untreated, 0 = no growth, -100 = all killed)
Conditions in all cases: 10 µM unless noted
[1] = system: NCI-H23 lung
[2] = system: NCI-H226 lung
[3] = system: NCI-H322M lung
[4] = system: HOP-62 NSCLC
[5] = system: NCI-H460 lung
[6] = system: HOP-92 NSCLC
[7] = system: NCI-H522 lung
[8] = system: A549/ATCC NSCLC
[9] = system: 786-0 renal
[10] = system: COLO 205 colon
[11] = system: DU-145 prostate
[12] = system: K-562 leukemia
[13] = system: MALME-3M melanoma
[14] = system: MDA-MB-231 breast
[15] = system: RXF 393 renal
[16] = system: SF-268 CNS
[17] = system: SF-295 CNS
[18] = system: SF-539 CNS
[19] = system: UACC-257 melanoma
[20] = system: M14 melanoma

SMILES	growth [1]	growth [2]	growth [3]	growth [4]	growth [5]	growth [6]	growth [7]	growth [8]	growth [9]	growth [10]	growth [11]	growth [12]	growth [13]	growth [14]	growth [15]	growth [16]	growth [17]	growth [18]	growth [19]	growth [20]
C/C(=N\NC(=O)c1ccncc1)c1ccccc1O	42.5% (inactive) and 30.4% (inactive)	54.5% (inactive) and 58.8% (inactive)	30.3% (inactive) and 20.7% (inactive)	34.3% (inactive) and 33.7% (inactive)	19.3% (inactive) and 14% (inactive)	44.5% (inactive) and 36.7% (inactive)	8.84% (active)	36.4% (inactive) and 40% (inactive)	31.4% (inactive) and 22.6% (inactive)	13.9% (inactive) and 8.85% (active)	40.8% (inactive) and 45.2% (inactive)	35.6% (inactive) and 35.4% (inactive)	65.6% (inactive) and 53.4% (inactive)	34.9% (inactive) and 36.2% (inactive)	63.6% (inactive) and 75.4% (inactive)	37.1% (inactive) and 40.5% (inactive)	40.2% (inactive) and 39.3% (inactive)	52.9% (inactive) and 30.2% (inactive)	43.9% (inactive) and 25.1% (inactive)	27.5% (inactive) and 33.5% (inactive)
Cc1cccc(/C=C\C(=O)c2ccc(Cl)cc2)c1	93.9% (inactive) and 102% (inactive)	112% (inactive) and 100% (inactive)	103% (inactive) and 92.6% (inactive)	109% (inactive) and 113% (inactive)	110% (inactive) and 102% (inactive)	82.3% (inactive)	94.2% (inactive)	88.8% (inactive) and 85.8% (inactive)	82% (inactive) and 74.2% (inactive)	–	114% (inactive) and 96.5% (inactive)	77% (inactive) and 20.5% (inactive)	92.5% (inactive)	97.6% (inactive) and 116% (inactive)	112% (inactive) and 97.8% (inactive)	102% (inactive) and 92.5% (inactive)	161% (inactive) and 93.9% (inactive)	101% (inactive)	105% (inactive) and 109% (inactive)	–
CCN(CC)CCc1nc(-c2ccccc2)no1	83.8% (inactive) and 102% (inactive)	85.8% (inactive) and 104% (inactive)	100% (inactive) and 102% (inactive)	65.2% (inactive) and 98.6% (inactive)	102% (inactive) and 113% (inactive)	81.5% (inactive) and 109% (inactive)	88.5% (inactive)	97.5% (inactive) and 103% (inactive)	89.5% (inactive) and 101% (inactive)	109% (inactive)	–	118% (inactive)	86.2% (inactive) and 120% (inactive)	67.6% (inactive) and 110% (inactive)	74.5% (inactive) and 113% (inactive)	79.9% (inactive) and 98.3% (inactive)	105% (inactive) and 101% (inactive)	83.5% (inactive) and 109% (inactive)	87.2% (inactive) and 90.3% (inactive)	87.9% (inactive) and 98.5% (inactive)
O=C1OC(Oc2ccc(Br)cc2)(c2ccccc2)c2ccccc21 (stereo not drawn)	91.1% (inactive) and 80.5% (inactive)	75.6% (inactive) and 83.7% (inactive)	99.3% (inactive) and 127% (inactive)	113% (inactive) and 107% (inactive)	91.3% (inactive) and 87.8% (inactive)	95.7% (inactive) and 65.6% (inactive)	69% (inactive)	82.6% (inactive) and 88% (inactive)	101% (inactive) and 73.2% (inactive)	105% (inactive) and 111% (inactive)	97.1% (inactive) and 84.1% (inactive)	70.1% (inactive)	89.5% (inactive)	86.4% (inactive) and 107% (inactive)	82.7% (inactive) and 82.3% (inactive)	91.7% (inactive) and 76% (inactive)	83.1% (inactive) and 82.3% (inactive)	104% (inactive) and 98.5% (inactive)	88.5% (inactive) and 90.9% (inactive)	96.4% (inactive) and 98.2% (inactive)
CC(C)Cc1ccc(C(C)C(=O)NCc2ccc(Cn3c(=O)sn(CCCI)c3=O)cc2)cc1 (stereo not drawn)	92% (inactive) and -78.3% (active)	83.8% (inactive) and 4.03% (active)	98.2% (inactive) and 59.4% (inactive)	-56.2% (active)	99.6% (inactive) and 3.28% (active)	73.6% (inactive) and -67.5% (active)	69% (inactive) and -55.6% (active)	95.4% (inactive) and -54.7% (active)	94.3% (inactive) and -88.9% (active)	–	94% (inactive) and -88.2% (active)	3.55% (active)	92.4% (inactive) and -74.4% (active)	92.1% (inactive) and -62% (active)	-94.8% (active)	91% (inactive) and -64.5% (active)	96.1% (inactive) and 35.9% (inactive)	88.7% (inactive) and -96.6% (active)	77.8% (inactive) and -19.9% (active)	88.8% (inactive) and -66.9% (active)
Nc1cc(-c2cccc(OC(F)(F)F)c2)nc2ccc(N3CCCC3)cc12	43.5% (inactive) and 40.1% (inactive) and 38.5% (inactive)	40.2% (inactive) and 48.3% (inactive) and 33.8% (inactive)	49.5% (inactive) and 51.3% (inactive) and 39% (inactive)	57.1% (inactive) and 66.1% (inactive) and 15.6% (inactive)	7.01% (active) and 7.24% (active) and 3.29% (active)	-0.264% (active) and 3.71% (active) and -3.62% (active)	-13.4% (active) and 4.49% (active) and -38.1% (active)	15.1% (inactive) and 18.4% (inactive) and 13.8% (inactive)	9.51% (active) and 22.1% (inactive) and 16.1% (inactive)	-58.4% (active) and -35.8% (active) and -80.6% (active)	14.4% (inactive) and 16.2% (inactive) and 5.85% (active)	-12.9% (active) and 4.92% (active) and 3.73% (active)	-28.6% (active) and 51.7% (inactive) and 24.8% (inactive)	5.28% (active) and 18.1% (inactive) and 29.3% (inactive)	7.48% (active) and 12.1% (inactive) and 20.7% (inactive)	26.1% (inactive) and 28.4% (inactive) and 27.6% (inactive)	5.27% (active) and 16.2% (inactive) and 9.05% (active)	-39.9% (active) and -21.2% (active) and -28.5% (active)	-42.2% (active) and 74.8% (inactive) and 48.9% (inactive)	-72.1% (active) and 1.77% (active) and -1.96% (active)
CNC(=O)c1cccc(-c2ccc3c(N4CCOC[C@@H]4C)nc(N4CCOC[C@@H]4C)nc3n2)c1	18.3% (inactive) and 10.2% (inactive)	-11.5% (active) and -2.84% (active)	6.83% (active) and -14.6% (active)	-3.27% (active) and -14.6% (active)	11.4% (inactive) and 9.46% (active)	-25.3% (active) and -21.5% (active)	10.4% (inactive) and -11.1% (active)	4.83% (active) and -7.57% (active)	0.967% (active) and -5.74% (active)	–	12.2% (inactive)	25.3% (inactive) and 12.6% (inactive)	-32.1% (active) and -46.6% (active)	6.14% (active) and 4.21% (active)	-28.8% (active) and -33.9% (active)	9.04% (active) and 13.7% (inactive)	-37.4% (active) and -36.6% (active)	-26.5% (active) and -40.2% (active)	-21.2% (active) and -25.5% (active)	–
OC(CSc1ccccc1)CN1CCN(c2cccc(Cl)c2)CC1 (stereo not drawn)	104% (inactive) and 96.6% (inactive)	91.4% (inactive) and 89.5% (inactive)	108% (inactive) and 102% (inactive)	107% (inactive) and 102% (inactive)	114% (inactive) and 109% (inactive)	82% (inactive) and 83.2% (inactive)	104% (inactive) and 83.7% (inactive)	101% (inactive) and 98.4% (inactive)	94.8% (inactive) and 105% (inactive)	105% (inactive) and 99.9% (inactive)	116% (inactive) and 105% (inactive)	84% (inactive) and 97% (inactive)	–	96.6% (inactive) and 96.3% (inactive)	106% (inactive) and 93.8% (inactive)	100% (inactive) and 99.1% (inactive)	110% (inactive) and 105% (inactive)	113% (inactive) and 105% (inactive)	93.6% (inactive) and 95% (inactive)	100% (inactive) and 93.8% (inactive)
